Consider eight compounds from PubChem BioAssay (NCATS).

Results filed as inconclusive are left out. Activity calls are given as the source filed them. Unless noted, calls follow the shape of the dose curve; as a rule, active = well fitted curve in the direction sought with a large enough effect; inconclusive = small, poorly fitted or top-dose-only effect, or another doubt; inactive = no such curve, though single readings can be large; an effect the other way counts as inactive or inconclusive.

Test [1] is described as follows: qHTS for differential inhibitors of proliferation of Plasmodium falciparum line Dd2 (AID 1882).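 Also: series mostly up to about 29 µM; compound exposure of 72 h on infected erythrocytes; nearly all actives have a fitted effect of over 65% in size.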 As to conditions: Potency: Plasmodium falciparum Dd2 proliferation inhibition. An outline of the steps:
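SYBR Green I DNA fluorescence read-out, ex 485/em 535 nm. Signals were normalized to 0.29 uM artemisinin and DMSO wells, then corrected using vehicle-only plates flanking each stack. Parasite growth ran 72 h in erythrocytes before lysis.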
In general terms: qHTS replaces the single test concentration by a dilution series.

Test [2] is described as follows: qHTS for differential inhibitors of proliferation of Plasmodium falciparum line W2 (AID 1883).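 Also: parasites grown with compound for 72 h before lysis and staining.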 The note with it: Potency: Plasmodium falciparum W2 proliferation inhibition.
The nature of test [3]: qHTS for differential inhibitors of proliferation of Plasmodium falciparum line HB3 (AID 1886).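 Also: parasites grown with compound for 72 h before SYBR Green readout.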 As to conditions: Potency: Plasmodium falciparum HB3 proliferation inhibition.
Test [4] is described as follows: qHTS Assay for Modulators of Human Peripheral Myelin Protein 22 (PMP22) Expression/Activity (AID 1967; active = well fitted curve in the direction sought with a large enough effect in the signal ratio; the % refers to the signal ratio). An outline of the steps:
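MSC80 mouse Schwann cells stably carrying Pmp22 promoter–green click beetle luciferase plus EF-alpha–red luciferase control were dosed for 24h at 37 °C. Dual-colour luminescence was filter-overlap corrected; %Activity came from green/red ratio versus untreated cells.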

In test [5] the target is Ferritin light chain (Equus caballus) (UniProt P02791). Kind of test: qHTS Validation Assay for Identification of Novel General Anesthetics (AID 2323). Also: series mostly up to about 77 µM. The gist of the method:
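Competitive displacement of profluorescent 1-aminoanthracene (1-AMA, 50% saturated solution in PBS) from 10 uM horse-spleen apoferritin. Compounds incubated 10 min at room temperature; fluorescence read at 380 nm excitation/535 nm emission, normalized to free 1-AMA and complex, fitted with four-parameter Hill equation.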

In test [6] the target is ATP-dependent DNA helicase Q1 (Homo sapiens) (UniProt P46063). Kind of test: qHTS Validation Assay for Inhibitors of RecQ-Like Dna Helicase 1 (RECQ1) (AID 2353). Also: potency is read from the fitted curve at half-maximal effect. The gist of the method: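 50 nM RECQ1T1 preincubated 15 min with compound in Tris pH 8.0 buffer with MgCl2, DTT, Tween-20 and 2.5 ug/ml poly(dI-dC); started with 200 nM TAMRA/BHQ-2 forked duplex and 2 mM ATP. Unwinding read as fluorescence (525/598 nm), two reads 2 h apart.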

A short description of test [7]: High Content Imaging Cell-Based qHTS for Inhibitors of the mTORC1 Signaling Pathway in MEF (Tsc2-/-, p53-/-) Cells (AID 2666).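 Also: percent of cells scored positive for phospho-rpS6 Ser235/236 immunostaining by imaging.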 An outline of the steps: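 Read-out: % positive cells per well, with thresholds from highest- and lowest-signal wells, based on phospho-rpS6 (Ser235/236) intensity normalized to Hoechst nuclear stain. Cells: Tsc2-/-, p53-/- MEFs carrying empty vector; compound 24 hrs, 37 degree Celsius.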

Test [8] is described as follows: High Content Imaging Cell-Based qHTS for Inhibitors of the mTORC1 Signaling Pathway in MEF Cells (AID 2667).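 Also: Tsc2-/- p53-/- MEFs stably re-expressing wild-type Tsc2 exposed 24 h; series mostly up to about 38 µM.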 The gist of the method: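 MEF (Tsc2-/-, p53-/-, WT Tsc2 re-expressed); cpd 24 h, 37 °C; PFA fix; Alexa-488 anti-p-rpS6 Ser235/236, PI, Hoechst; IN Cell imaging; Hoechst/Alexa-488 intensity ratio; % active cells, thresholds set from rapamycin and DMSO wells.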

Test [9] can be described thus: Cytometry Cell-Based qHTS for Inhibitors of the mTORC1 Signaling Pathway in MEF cells (AID 2668).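 Also: Tsc2-/- p53-/- mouse embryonic fibroblasts stably re-expressing wild-type Tsc2; percent cells positive for phospho-rpS6 Ser235/236 relative to propidium iodide stain; series mostly up to about 38 µM.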 An outline of the steps: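 WT MEFs (Tsc2-/-, p53-/- stably re-expressing WT Tsc2) in DMEM + 10% FBS received compounds 24 hrs after plating, for 24 hrs at 37 degree Celsius. Fixed cells stained with Alexa-488 anti-phospho-rpS6 Ser235/236 and propidium iodide; laser-scanning cytometry read-out.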

A short description of test [10]: Validation screen for small molecules that induce DNA re-replication in MCF 10A normal breast cells (AID 463097). Also: nearly all actives have a fitted effect of over 60% in size. An outline of the steps:
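Readout: Hoechst nuclear fluorescence intensity, 405 ex / 500-530 em, by scanning plate imager; re-replication scored as increase in nuclei with elevated DNA content. Cells exposed to compound 48 hr, 37 C, 5% CO2 beforehand.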

The target in test [11] is Ubiquitin carboxyl-terminal hydrolase 2 (Homo sapiens) (UniProt O75604). Kind of test: qHTS Validation Assay for Inhibitors of Ubiquitin-specific Protease USP2a Using CHOP2 as the Reporter (AID 463106). An outline of the steps: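 USP2 core (10nM final) was preincubated with compound for 30min at RT in 20mM Tris-HCl pH 8.0, 2mM CaCl2, 2mM beta-mercaptoethanol, 0.05% CHAPS. Ub-CHOP2 and reporter substrate (25nM each) were added, and fluorescence (Ex 485/Em 531nm) was read after 60min.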

The target in test [12] is DNA polymerase III PolC-type (Bacillus subtilis (strain 168)) (UniProt P13267). Kind of test: qHTS Validation Assay for the Inhibitors of DNA Replication in Gram-Positive Bacteria (AID 485295).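 Also: PicoGreen fluorescence of double-stranded DNA made on primed circular M13 template; series mostly up to about 57 µM.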 The gist of the method:
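Reconstituted B. subtilis holoenzyme (Pol III, beta clamp, SSB, primase) was preincubated with compound at room temperature, then given single-stranded circular M13Gori plus dNTPs and NTPs. EDTA-containing PicoGreen stopped the reaction, and dsDNA product was read by fluorescence.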

Test [13] concerns the target Tumor susceptibility gene 101 protein (Homo sapiens) (UniProt Q99816). Kind of test: qHTS Validation Assay for Iinhibitors of HIV-1 Budding by Blocking the Interaction of PTAP/TSG101 (AID 485342; calls by dose curve). The gist of the method:
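Tsg101 binding domain (10 uM final) in pH 7.5 HEPES/NaCl/Tween 20/EDTA/TCEP buffer was mixed with pin-transferred compounds, then FITC-labeled PTAP peptide (50 nM final) was added; after 20 min at r.t., fluorescence polarization was read.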

Test [14] in a line: qHTS Validation Assay to Find Inhibitors of Chronic Active B-Cell Receptor Signaling (AID 485345; active = well fitted curve in the direction sought with a large enough effect in the main read-out, with a control signal flat, not every such curve was filed as active). The gist of the method:
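TMD8 ABC-DLBCL cells with dox-inducible green luciferase–IκBα fusion and red native luciferase; compounds 46 uM–3 nM, 4 h at 37C with doxycycline in 0.5% FBS IMDM. Green/red ratio normalized to basal and 10 uM MG-132.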

Test [15] concerns the target Beta-2 adrenergic receptor (Homo sapiens) (UniProt P07550). Kind of test: qHTS validation assay of beta-arrestin-biased ligands of beta2-adrenergic receptor (AID 485366). An outline of the steps: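 Luminescence from a tTA-responsive luciferase, induced when recombinant beta-arrestin is recruited to recombinant beta2-AR, served as the agonism signal. Cells were exposed to compound for 18 hr at 37 degrees C; titrations spanned up to 46 microM.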

In test [16] the target is RecQ-like DNA helicase BLM (Homo sapiens) (UniProt P54132). Kind of test: qHTS Validation Assay for Inhibitors of Bloom's syndrome helicase (BLM) (AID 2364). The gist of the method: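 BLM 50 nM in 25 mM Tris-HCl pH 8.0, 5 mM NaCl, 2 mM MgCl2, 1 mM DTT, 0.01% Tween-20, 2.5 ug/ml poly(dI-dC); 15 min cpd preinc, RT. Start: 200 nM forked DNA + 2 mM ATP (final). TAMRA read, 2 reads 2 h apart.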

Test [17] is described as follows: Cytometric Cell-Based qHTS for Inhibitors of the mTORC1 Signaling Pathway in MEF (Tsc2-/-, p53-/-) Cells (AID 2660).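 Also: percent of cells above a phospho-rpS6 to PI ratio cutoff in each well; series mostly up to about 38 µM.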 An outline of the steps:
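Percent of cells positive for normalized phospho-S6 staining is reported, with the cutoff set from rapamycin (7.5 nM) versus DMSO wells. Tsc2-/-, p53-/- MEFs received compound for 24 hrs.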

In test [18] the target is Lysosomal alpha-glucosidase (Homo sapiens) (UniProt P10253). Kind of test: Confirmation of Inhibitors and Activators of Purified Human alpha-Glucosidase (AID 2115; active = well fitted curve in either direction with a large enough effect). The note with it: purified human GAA enzyme activity. The gist of the method:
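Purified human enzyme (4 nM) with 4-methylumbelliferyl-alpha-D-glucopyranoside (400 uM), compounds up to 77 uM, in citrate/phosphate buffer pH 5.0 with 0.005% Tween-20. After 20 min at RT, stopped at pH 10; fluorescence ex 365/em 440 nm; AC50 from Hill fits.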

Chain of RecQ-like DNA helicase BLM (Homo sapiens) (P54132 whole entry, looked up): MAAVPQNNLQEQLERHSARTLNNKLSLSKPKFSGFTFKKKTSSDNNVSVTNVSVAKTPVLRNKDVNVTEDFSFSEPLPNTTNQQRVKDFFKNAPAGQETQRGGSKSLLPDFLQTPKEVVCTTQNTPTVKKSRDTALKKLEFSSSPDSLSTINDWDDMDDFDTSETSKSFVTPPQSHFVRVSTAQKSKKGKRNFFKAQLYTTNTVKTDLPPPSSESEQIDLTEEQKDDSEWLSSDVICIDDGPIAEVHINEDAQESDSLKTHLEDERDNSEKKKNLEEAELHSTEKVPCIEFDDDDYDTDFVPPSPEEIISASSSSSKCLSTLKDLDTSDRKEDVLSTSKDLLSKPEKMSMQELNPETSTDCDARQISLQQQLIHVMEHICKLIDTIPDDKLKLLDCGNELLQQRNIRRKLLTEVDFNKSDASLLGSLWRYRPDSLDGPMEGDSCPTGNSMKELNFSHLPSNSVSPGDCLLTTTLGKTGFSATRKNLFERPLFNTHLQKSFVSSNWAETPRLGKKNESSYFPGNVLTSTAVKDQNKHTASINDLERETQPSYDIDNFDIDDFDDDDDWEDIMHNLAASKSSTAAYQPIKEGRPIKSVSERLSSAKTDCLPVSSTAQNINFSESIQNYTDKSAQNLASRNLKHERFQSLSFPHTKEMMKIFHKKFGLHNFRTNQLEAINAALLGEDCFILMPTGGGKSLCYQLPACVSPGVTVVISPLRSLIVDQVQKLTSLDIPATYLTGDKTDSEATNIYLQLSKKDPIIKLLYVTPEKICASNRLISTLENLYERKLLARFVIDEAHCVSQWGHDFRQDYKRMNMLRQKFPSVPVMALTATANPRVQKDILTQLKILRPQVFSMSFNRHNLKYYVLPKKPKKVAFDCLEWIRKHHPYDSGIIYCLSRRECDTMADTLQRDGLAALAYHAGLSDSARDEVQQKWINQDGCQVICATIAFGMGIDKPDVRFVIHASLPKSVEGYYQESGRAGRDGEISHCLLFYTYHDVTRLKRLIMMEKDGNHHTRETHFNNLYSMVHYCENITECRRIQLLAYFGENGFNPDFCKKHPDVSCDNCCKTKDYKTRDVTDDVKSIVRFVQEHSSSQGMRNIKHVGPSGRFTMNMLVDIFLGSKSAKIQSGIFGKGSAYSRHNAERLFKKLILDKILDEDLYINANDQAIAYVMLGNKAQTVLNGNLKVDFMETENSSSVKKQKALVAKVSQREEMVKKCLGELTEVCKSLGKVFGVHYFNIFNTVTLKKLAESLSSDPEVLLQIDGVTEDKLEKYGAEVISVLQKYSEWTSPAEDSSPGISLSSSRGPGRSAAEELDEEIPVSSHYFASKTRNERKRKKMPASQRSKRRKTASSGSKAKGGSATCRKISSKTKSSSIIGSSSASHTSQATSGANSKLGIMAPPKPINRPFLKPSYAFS
Chain of Ferritin light chain (Equus caballus) (P02791 2-175 limits assumed): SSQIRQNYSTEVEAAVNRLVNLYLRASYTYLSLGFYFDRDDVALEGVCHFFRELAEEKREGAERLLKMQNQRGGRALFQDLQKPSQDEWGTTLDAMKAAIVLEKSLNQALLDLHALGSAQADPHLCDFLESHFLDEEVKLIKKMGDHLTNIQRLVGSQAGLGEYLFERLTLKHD
Chain of Beta-2 adrenergic receptor (Homo sapiens) (P07550 whole entry, looked up): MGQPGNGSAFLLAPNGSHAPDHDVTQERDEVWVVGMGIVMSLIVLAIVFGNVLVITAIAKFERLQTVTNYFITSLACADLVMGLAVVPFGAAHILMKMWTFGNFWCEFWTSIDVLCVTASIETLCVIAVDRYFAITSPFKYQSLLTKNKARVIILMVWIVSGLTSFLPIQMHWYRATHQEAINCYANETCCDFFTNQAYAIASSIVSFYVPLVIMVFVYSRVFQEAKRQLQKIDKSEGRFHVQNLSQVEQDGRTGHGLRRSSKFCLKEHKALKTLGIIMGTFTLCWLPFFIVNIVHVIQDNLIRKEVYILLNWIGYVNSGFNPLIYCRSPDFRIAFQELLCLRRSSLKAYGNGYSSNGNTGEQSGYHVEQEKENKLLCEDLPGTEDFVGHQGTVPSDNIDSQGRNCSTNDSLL
Chain of ATP-dependent DNA helicase Q1 (Homo sapiens) (P46063 whole entry, looked up): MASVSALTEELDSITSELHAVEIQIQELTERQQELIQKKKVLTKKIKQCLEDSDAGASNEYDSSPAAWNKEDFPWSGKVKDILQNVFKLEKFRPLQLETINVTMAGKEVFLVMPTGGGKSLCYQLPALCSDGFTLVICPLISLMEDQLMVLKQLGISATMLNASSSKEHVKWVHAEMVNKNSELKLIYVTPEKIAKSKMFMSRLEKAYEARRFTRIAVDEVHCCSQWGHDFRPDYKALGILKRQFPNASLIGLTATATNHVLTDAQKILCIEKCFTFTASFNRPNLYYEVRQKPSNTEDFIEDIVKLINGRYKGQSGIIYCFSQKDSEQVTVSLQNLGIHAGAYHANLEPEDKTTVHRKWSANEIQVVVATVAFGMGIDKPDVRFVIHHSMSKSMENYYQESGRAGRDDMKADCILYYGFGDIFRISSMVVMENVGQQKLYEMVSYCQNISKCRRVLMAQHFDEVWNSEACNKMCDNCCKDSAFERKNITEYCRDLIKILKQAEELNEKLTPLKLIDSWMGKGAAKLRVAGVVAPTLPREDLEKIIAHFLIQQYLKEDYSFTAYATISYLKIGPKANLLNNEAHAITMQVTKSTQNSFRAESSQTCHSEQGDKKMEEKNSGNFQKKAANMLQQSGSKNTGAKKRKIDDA
Chain of Ubiquitin carboxyl-terminal hydrolase 2 (Homo sapiens) (O75604 whole entry, looked up): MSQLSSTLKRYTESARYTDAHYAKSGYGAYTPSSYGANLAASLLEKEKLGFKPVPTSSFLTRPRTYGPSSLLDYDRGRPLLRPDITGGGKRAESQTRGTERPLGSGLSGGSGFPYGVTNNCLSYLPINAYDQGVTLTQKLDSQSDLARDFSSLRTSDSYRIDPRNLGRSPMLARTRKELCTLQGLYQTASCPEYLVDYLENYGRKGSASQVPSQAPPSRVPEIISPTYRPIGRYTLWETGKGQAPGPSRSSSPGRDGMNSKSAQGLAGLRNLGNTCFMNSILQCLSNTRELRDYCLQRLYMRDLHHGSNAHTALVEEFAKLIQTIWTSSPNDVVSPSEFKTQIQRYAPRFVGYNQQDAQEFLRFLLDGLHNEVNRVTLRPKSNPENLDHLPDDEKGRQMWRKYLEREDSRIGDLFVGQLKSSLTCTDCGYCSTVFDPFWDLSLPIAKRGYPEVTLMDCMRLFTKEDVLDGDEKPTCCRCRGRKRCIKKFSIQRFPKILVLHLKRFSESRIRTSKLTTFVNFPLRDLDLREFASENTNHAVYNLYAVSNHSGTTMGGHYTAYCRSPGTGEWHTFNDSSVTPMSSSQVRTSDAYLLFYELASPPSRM
Chain of DNA polymerase III PolC-type (Bacillus subtilis (strain 168)) (P13267 whole entry, looked up): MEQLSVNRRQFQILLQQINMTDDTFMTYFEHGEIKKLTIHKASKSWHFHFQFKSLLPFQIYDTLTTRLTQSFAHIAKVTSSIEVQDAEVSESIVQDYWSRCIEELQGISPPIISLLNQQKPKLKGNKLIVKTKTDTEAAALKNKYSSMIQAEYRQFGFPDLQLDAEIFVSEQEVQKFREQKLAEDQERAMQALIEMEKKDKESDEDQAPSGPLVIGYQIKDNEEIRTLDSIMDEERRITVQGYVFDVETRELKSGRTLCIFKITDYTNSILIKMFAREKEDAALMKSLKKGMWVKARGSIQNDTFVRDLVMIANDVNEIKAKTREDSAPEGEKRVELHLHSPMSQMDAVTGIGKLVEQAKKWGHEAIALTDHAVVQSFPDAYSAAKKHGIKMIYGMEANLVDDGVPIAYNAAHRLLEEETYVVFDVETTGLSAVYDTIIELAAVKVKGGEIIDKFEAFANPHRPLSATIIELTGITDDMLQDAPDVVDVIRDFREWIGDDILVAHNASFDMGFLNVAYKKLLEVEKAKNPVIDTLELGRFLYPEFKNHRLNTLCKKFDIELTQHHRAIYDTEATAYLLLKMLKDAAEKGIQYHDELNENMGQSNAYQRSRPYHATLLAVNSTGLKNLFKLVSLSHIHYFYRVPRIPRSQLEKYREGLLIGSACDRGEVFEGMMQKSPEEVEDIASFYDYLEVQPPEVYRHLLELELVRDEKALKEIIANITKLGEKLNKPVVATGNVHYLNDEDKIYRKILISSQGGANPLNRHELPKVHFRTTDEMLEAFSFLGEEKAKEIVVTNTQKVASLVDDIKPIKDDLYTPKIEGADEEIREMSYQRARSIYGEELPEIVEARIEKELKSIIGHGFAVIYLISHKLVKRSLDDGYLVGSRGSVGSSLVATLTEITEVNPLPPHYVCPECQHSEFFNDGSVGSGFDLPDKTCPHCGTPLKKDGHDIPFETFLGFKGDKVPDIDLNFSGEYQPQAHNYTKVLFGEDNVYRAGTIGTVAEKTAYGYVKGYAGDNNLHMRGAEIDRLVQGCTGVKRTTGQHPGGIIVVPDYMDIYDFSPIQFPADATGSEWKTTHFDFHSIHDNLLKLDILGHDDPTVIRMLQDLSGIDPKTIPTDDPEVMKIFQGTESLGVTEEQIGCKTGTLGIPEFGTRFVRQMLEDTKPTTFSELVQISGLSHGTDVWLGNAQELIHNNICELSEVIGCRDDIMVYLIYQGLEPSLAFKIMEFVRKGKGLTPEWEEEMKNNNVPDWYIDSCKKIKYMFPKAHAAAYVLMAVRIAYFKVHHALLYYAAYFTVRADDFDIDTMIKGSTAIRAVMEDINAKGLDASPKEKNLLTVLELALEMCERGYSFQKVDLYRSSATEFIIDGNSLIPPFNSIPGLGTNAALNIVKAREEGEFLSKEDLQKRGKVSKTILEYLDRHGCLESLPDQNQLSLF

As for `CC(N)=NCCCC[C@@H](N)C(=O)O`, the Potency entry in test [1], in test [2], in test [3], in test [5], in [6] and in test [7] was “inactive” in each case. Moreover, the Potency result in test [8], in [9], in test [10], in test [11] and in [12] was “inactive” in each case. In addition, the call in test [4], in test [13], in test [14] and in [15] was inactive.
Regarding `CC(N)(Cc1ccc(O)cc1)C(=O)O` (centres undefined), the Potency entry in test [1], in test [2], in [3], in test [5], in test [16] and in [7] was “inactive” throughout. The Potency entry in test [8], in [9], in test [10], in test [11] and in test [12] was “inactive” each time. Also, the outcome in [4], in test [13], in [14] and in [15] was inactive. In addition, the Potency in [6] is 11.2 µM (active).
For the compound `[Li+]`, the Potency result in test [1], in test [2], in test [3], in test [5], in test [6] and in test [16] was “inactive” throughout. Besides, the Potency result in test [7], in test [8], in test [9], in [10], in test [11] and in test [12] was “inactive” throughout. In addition, the outcome in test [4], in test [17], in test [13], in test [14] and in test [15] was inactive.
Take `CC(C)NCC(O)COc1ccc(CC(N)=O)cc1` (centres undefined): the Potency result in test [1], in [2], in test [3], in test [5], in test [6] and in test [16] was “inactive” in each case. Besides, the Potency result in test [7], in [9], in [10], in test [11] and in [12] was “inactive” in each case. Also, the compound was called inactive in [4], in [13] and in [14].
In the case of `O=C(O)CCC(=O)N1CCCC1C(=O)O` (centres undefined), the Potency result in test [1], in test [2], in [3], in test [5], in [6] and in [7] was “inactive” each time. For the same compound, the Potency result in test [8], in test [9], in test [10], in test [11] and in test [12] was “inactive” each time. The call in [4], in test [13], in test [14] and in test [15] was inactive.
In the case of `OC[C@H]1NC[C@@H](O)[C@@H]1O`, the Potency entry in [1], in [2], in [3], in test [5], in test [6] and in test [16] was “inactive” throughout. For the same compound, the Potency entry in [7], in [8], in [10], in [11] and in test [12] was “inactive” each time. Further, the call in test [4], in [18], in test [17], in test [13], in [14] and in test [15] was inactive.
Take `NCCCCN`: the Potency entry in test [1], in test [2], in [3], in test [5], in test [6] and in [7] was “inactive” each time. The Potency entry in test [8], in [9], in [10], in [11] and in [12] was “inactive” throughout. Further, the call in [4], in test [13], in [14] and in [15] was inactive.
For `CSC(N)=NCCC[C@H](N)C(=O)O`, the Potency result in test [1], in test [2], in test [3], in test [5], in [16] and in test [7] was “inactive” in each case. The Potency result in test [8], in test [10], in test [11] and in test [12] was “inactive” throughout. The call in [4], in [17], in test [13], in [14] and in [15] was inactive.
